High-throughput results from PubChem.
Platelet DG rel: platelet dense granule release activity; human platelet-rich plasma, SFLLRN dense granule ATP release, luminescence; inhibition, %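 (compounds screened at 7.5 µM in platelet-rich plasma)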; 0.22% of 300,000 active; AID 1663;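 active = mean replicate score, as percent of positive control, at or above 50; inconclusive = mean below 50 but at least one replicate at or above 50; inactive = mean and every replicate below 50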
TPT1 inhibitor: blocks Candida albicans tRNA 2'-phosphotransferase | recombinant caTPT1, FP RNA substrate dephosphorylation | inhibition, % at 5 µM | 0.81% of 300,000 active;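 active = inhibition above the mean of all tested compounds plus 3 SD, set per screening campaign, cut at about 24% in these data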
PHOSPHO1 block: PHOSPHO1 (human) inhibition; Q8TCT1; recombinant PHOSPHO1, absorbance phosphatase assay; inhibition, % at 13.3 µM; 1.1% of 290,000 active; AID 1565; in the data active = inhibition above about 60%
Rtt109 HAT inh: inhibitors of Candida albicans Rtt109/Vps75 histone acetyltransferase. Q5AAJ8. purified Rtt109/Vps75, ThioGlo CoA-SH fluorescence, 4 h. inhibition, % at 34.9 µM. 0.16% of 330,000 active. AID 540336;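 active = inhibition of at least 50% in every replicate; inconclusive = best replicate reaches 50% inhibition but some replicates fall short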
Target sequence (Q5AAJ8 whole entry, looked up): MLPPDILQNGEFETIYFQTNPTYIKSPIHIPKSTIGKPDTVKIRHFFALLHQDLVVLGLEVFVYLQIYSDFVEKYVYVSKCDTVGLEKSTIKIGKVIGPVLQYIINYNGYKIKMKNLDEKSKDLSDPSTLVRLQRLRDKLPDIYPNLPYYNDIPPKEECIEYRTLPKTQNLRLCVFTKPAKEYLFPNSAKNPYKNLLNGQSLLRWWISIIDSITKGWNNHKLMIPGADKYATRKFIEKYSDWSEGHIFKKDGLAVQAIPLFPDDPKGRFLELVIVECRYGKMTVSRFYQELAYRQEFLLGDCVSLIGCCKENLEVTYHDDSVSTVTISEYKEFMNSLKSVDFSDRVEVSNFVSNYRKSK
SKKanGAS inh: blocks kanamycin growth of S. pyogenes SKKanGAS strain; BacTiter-Glo, 6 h; inhibition, % at 7.5 µM; 1.3% of 300,000 active;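 active = mean replicate score, as percent of positive control median, at least 50; inconclusive = mean below 50 but one replicate at or above 50; inactive = mean and every replicate below 50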;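 also: strain carries kanamycin resistance gene driven by streptokinase promoter and grows in 40 µg/ml kanamycin; loss of luminescence reflects streptokinase promoter inhibition or plain growth inhibition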
WT yeast gro inh: growth inhibition of WT yeast, mitochondrial fusion screen; mitochondrial fusion phenotypic screen, WT strain; inhibition, % at 10 µM; 2.1% of 190,000 active; AID 1362; in the data active = inhibition above about 58%; tested in S. cerevisiae
Numbers stand for hits; – = inactive; ? = inconclusive; · = not tested or not shown. Sampled rows, rich in hits. Any-hit rate of the full collection: about 3.9%.

SMILES | Platelet DG rel | TPT1 inhibitor | PHOSPHO1 block | Rtt109 HAT inh | SKKanGAS inh | WT yeast gro inh
O=C(NCCNC(=O)c1ccccc1Br)c1ccccc1Br | – | – | – | – | – | ·
COc1ccc(NC(=S)NC(=O)/C=C/c2cccs2)cc1 | – | – | – | – | – | –
CCOC(=O)c1cc(-c2ccc(OC(F)F)cc2)nc2c1c(=O)[nH]c(=O)n2C | – | – | – | – | 100 | –
O=C(Cn1c(O)c(/C=C2\C=Nc3ccccc32)sc1=O)Nc1ccc2c(c1)OCO2 | – | – | – | – | – | –
Cc1cccc(NCc2ccc(O)c3ncccc23)c1 | – | – | – | – | – | –
Cc1ccc2c(CSc3nnc(C4CC4)n3N)cc(=O)oc2c1C | – | – | – | – | – | 96
O=C(c1cc(-c2cccs2)nc2ccccc12)N1CCN(CCO)CC1 | · | · | · | – | · | ·
CCOc1ncccc1C(=O)Nc1cc(S(=O)(=O)N2CCOCC2)ccc1OCC(F)(F)F | · | · | · | – | · | ·
Cc1ccc(NC(=S)NCCc2c[nH]c3ccccc23)cc1 | – | – | – | – | – | –
O=C(CCN1CCN(c2ccccc2)CC1)NNC(=O)Cc1ccc(Br)cc1 | · | · | · | – | · | ·
CCN(Cc1ccccc1)C(c1ccc(C(F)(F)F)cc1)c1nnnn1C(C)(C)C (stereo not drawn) | – | – | · | – | – | 73
Cc1cc(C)c(C)c(S(=O)(=O)N2CCN(C(=O)c3cc(S(=O)(=O)N4CCOCC4)ccc3F)CC2)c1C | · | · | · | – | · | ·
Cc1cccc(C)c1OCc1n[nH]c(=S)o1 | – | – | – | – | – | –
CC(=O)c1ccc(-c2ccc(C(=O)N3CCC(C(N)=O)CC3)o2)cc1 | – | – | · | – | – | ·
Fc1ccc(-c2csc3[n+]2CCS3)cc1 | – | – | – | – | – | 70
CNC(=O)/C=C/c1cc(C(=O)c2ccc(Cl)cc2Cl)cn1C | – | – | – | – | – | ·
CC(C)(C)c1cc(C(c2cccnc2)N2CCN(CCO)CC2)cc(C(C)(C)C)c1O (stereo not drawn) | – | – | – | 92 | – | 72
CS(=O)(=O)NCCSCc1ccco1 | – | – | – | 53 | – | –
CC1(C)Cc2c(sc3c2c(=N)n(Cc2ccco2)c(=O)n3CC(=O)Nc2ccccc2)CO1 | – | – | – | – | – | –
COc1ccc(-c2nnc(NC(=O)C3CCCN3S(=O)(=O)c3cccs3)o2)cc1 (stereo not drawn) | – | – | · | – | 56 | ·
CN(C)S(=O)(=O)c1ccc(C(=O)Nc2nnc(-c3ccc4c(c3)CCCC4)o2)cc1 | – | – | – | – | 94 | 68
CC(Sc1nnc(Nc2ccccc2F)s1)C(=O)NC1CC1 (stereo not drawn) | · | · | · | – | · | ·
Cc1cc(=O)cc(C)n1-c1ccccc1N1CCOCC1 | – | – | – | – | – | –
Cc1ccc2ccc(C(Nc3ccccn3)c3ccccc3)c(O)c2n1 (stereo not drawn) | – | – | – | – | 85.3 | –
Cc1cccc(-c2n[nH]c(=S)n2Cc2ccccc2)c1 | · | – | – | – | – | 72
SMILES | Platelet DG rel | TPT1 inhibitor | PHOSPHO1 block | Rtt109 HAT inh | SKKanGAS inh | WT yeast gro inh
C=CCn1c(N)c(C(=O)Nc2cccc(C)c2)c2nc3ccccc3nc21 | – | – | – | – | 51 | –
Cc1ccc(C(=O)N2c3ccccc3N(Cc3ccccc3)C(=O)C2(C)C)cc1 | – | – | – | – | – | 85
COc1ccc(S(=O)(=O)N(C)C[C@H]2Oc3ccc(NS(=O)(=O)c4cccs4)cc3C(=O)N([C@H](C)CO)C[C@@H]2C)cc1 | · | · | · | – | · | ·
Cc1cc(C(=O)CSc2nc(N)cc(N)n2)c(C)n1CC1CCCO1 (stereo not drawn) | · | · | · | – | · | ·
CCN(CC)S(=O)(=O)c1cnccc1N1CCN(c2cccc(Cl)c2)CC1 | – | – | – | – | – | 58
COc1ccc(C(=O)c2c(C(F)(F)F)oc3c2C(=O)c2ccccc2C3=O)cc1OC | – | – | 82 | – | 100 | 90
Oc1ccccc1/C=N/Nc1nc2ccccc2o1 | – | – | – | – | 106 | ·
Cn1c(CNc2ccc(Cl)cc2)nc2ccccc21 | – | – | – | – | – | –
CCCNC1(C(N)=O)CCN(Cc2ccccc2)CC1 | · | · | · | – | · | ·
NS(=O)(=O)c1ccc(Oc2ccc(S(N)(=O)=O)cc2)cc1 | – | – | 62 | – | – | –
Fc1ccc(-c2csc(=S)[nH]2)cc1 | – | – | – | – | – | 62.0
O=C1CC(C(=O)NCc2ccccc2)C2(CCCC2)O1 (stereo not drawn) | – | – | – | – | – | 65
